Measured values from PubChem BioAssay AID720517 (National Center for Advancing Translational Sciences (NCATS), 2013).
Inconclusive results are not listed. Where a call stands in place of a potency, no number is given. Calls of active or inactive are those of the source. Calls follow the shape of the dose curve; as a rule, active = well fitted activation curve with a large enough effect; inconclusive = small, poorly fitted or top-dose-only effect; inactive = flat fitted curve, though single readings scatter.

Experiment: qHTS for Inhibitors of Cell Surface uPA Generation: FP59 Counterscreen for Cherry-picked Compounds
Conditions: FP59 anthrax toxin cytotoxicity counterscreen, cells; series mostly up to 115 µM

Row | SMILES | Potency
1 | Cc1ccccc1OCCC(=O)NNC(=O)c1ccccc1F | inactive
2 | CCN(CC(=O)Nc1c(F)cccc1F)C(=O)c1ccc(-c2ccc(C(C)=O)cc2)o1 | inactive
3 | CCC(=O)N1CCC(NC(=O)Nc2ccc(OC(F)(F)F)cc2)CC1 | inactive
4 | CC1=NN(C(N)=S)C(=O)C1N=Nc1ccccc1C(=O)O (centres undefined) | inactive
5 | Cc1cc(SCc2ccc(Cl)cc2)nc(=O)[nH]1 | inactive
6 | COc1ccc(C(=O)N[C@H](C(=O)NCc2cccs2)C(C)C)cc1 | inactive
7 | CCOc1ccccc1C(=O)NC1CCN(CC(=O)Nc2cc(OC)ccc2OC)CC1 | inactive
8 | CCN(CC(=O)NCc1ccc(F)cc1)CC(=O)Nc1ccccc1-c1ccccc1 | inactive
9 | COc1cc(CCC(=O)OCC(=O)NCc2ccccc2)cc(OC)c1OC | inactive
10 | CCCCN(C(=O)c1cnccn1)c1c(N)n(CCC)c(=O)[nH]c1=O | inactive
11 | COc1ccc(CCNC(=O)Cn2c(=O)n(-c3cc(F)ccc3F)c(=O)c3sccc32)cc1OC | inactive
12 | CC(=O)c1ccc(NC(=O)CN2CCN(c3ccccc3)CC2)cc1 | inactive
13 | CN(/N=C/c1cc(Cl)cc(Cl)c1O)C(=S)NC(C)(C)C | inactive
14 | C[C@H](CO)N1C[C@H](C)[C@H](CN(C)S(=O)(=O)c2cn(C)cn2)Oc2ccc(NC(=O)Nc3ccc(C(F)(F)F)cc3)cc2CC1=O | inactive
15 | CC(C)Cn1cnc2c(N)nc3ccccc3c21 | inactive
16 | COc1ccc(Cl)cc1NC(=O)CSc1nc(=O)n(CCN(C)C)c2c1CCCC2 | inactive
17 | Cc1cccc(CCNC(=O)Cc2ccc(NC3=NC4CS(=O)(=O)CC4S3)cc2)c1 (centres undefined) | inactive
18 | COc1ccccc1NNC(=O)C(O)(c1ccccc1OC)c1ccccc1OC | inactive
19 | Cc1ccc(S(=O)(=O)N2CCN(C(=O)c3n[nH]c(=O)c4ccccc34)CC2)cc1 | inactive
20 | COC(=O)c1c(NC(=O)c2c(OC)cccc2OC)sc2c1C(C(=O)OC)CC2 (centres undefined) | inactive

Row | SMILES | Potency
21 | Cc1cc(C)cc(S(=O)(=O)c2cn(C)c3cc(N4CCN(C)CC4)c(F)cc3c2=O)c1 | inactive
22 | O=[N+]([O-])c1ccc(-c2cn3c(n2)SCC3)cc1 | inactive
23 | O=C(COC(=O)C1CC2C=CC1C2)NCc1ccccc1Cl (centres undefined) | inactive
24 | CCCn1nnc(NC(=S)NC(=O)c2ccccc2OC)n1 | inactive
25 | CC1CCCN(C(=O)c2ccc(-c3ccccc3Cl)o2)C1 (centres undefined) | inactive
26 | O=C(Nc1ccc(Cl)cn1)C1CCCN(c2ncnc3c2nc2n3CCCCC2)C1 (centres undefined) | inactive
27 | CC(/C=C1\SC(=S)N(CCCC(=O)Nc2ccc(C(=O)O)cc2)C1=O)=C\c1ccccc1 | inactive
28 | COc1ccccc1N1CCN(C(=O)CCC(=O)N2CCN(c3ccc(F)cc3)CC2)CC1 | inactive
29 | COc1ccccc1CNC(=O)CCCn1nc(C)c2c(C)n(-c3ccccc3)nc2c1=O | inactive
30 | COc1ccc(S(=O)(=O)N2CCN(Cc3ccccc3)CC2)c(C)c1 | inactive
31 | O=C(Nc1ccc(Cl)cc1)Nc1nnc(-c2ccncc2)s1 | inactive
32 | COc1ccc(C(=O)NC(C)c2cnn(-c3ccccn3)c2C)o1 (centres undefined) | inactive
33 | COc1ccc(/C(C)=N/N2CCOCC2)c(O)c1 | inactive
34 | CCCOc1ccc(CC2CCC(=O)NC2=O)cc1 (centres undefined) | inactive
35 | C[n+]1c2cc(N)ccc2cc2ccc(N)cc21 | inactive
36 | COc1ccc(C(=O)NCC(=O)N/N=C/c2c(C)[nH]c3ccccc23)cc1 | inactive
37 | COc1ccc(N2CCN(S(=O)(=O)c3ccc4c(c3)NC(=O)CS4)CC2)cc1 | inactive
38 | Cn1c(=O)c2c(ncn2CCO)n(C)c1=O | inactive
39 | CCCCn1c(N)c(N(CCC(C)C)C(=O)c2sc3nc4n(c(=O)c3c2C)CCC4)c(=O)[nH]c1=O | inactive
